In PubChem BioAssay (Tox21):
“And” between values parts separate entries of the source, which are not always exact repeats. Equal values may be shown once. Records with an inconclusive call do not appear. Some compounds were tested as several samples or in several runs, with calls that do not always agree. The source made the active and inactive calls. Unless noted, calls follow the shape of the full dose curve.

How the values were obtained:
[1] = Nuclear factor erythroid 2-related factor 2/antioxidant responsive element (Nrf2/ARE) small molecule agonists: qHTS cell viability counter screen in human keratinocytes (AID 1919968; active = well fitted curve in the direction sought with a large enough effect in the repeat runs; an effect the other way counts as inactive or inconclusive; also: nearly all actives have a fitted effect of over 55% in size; also: potency is read from the fitted curve at half-maximal effect)
In short: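 Seed 1,500 KeratinoSens cells per well, then incubate 5 h at 37 C/5% CO2. Add compounds in DMSO and incubate 23 h. Add CellTiter-Fluor, wait 1 h and read fluorescence.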

[2] = Nuclear factor erythroid 2-related factor 2/antioxidant responsive element (Nrf2/ARE) small molecule agonists: luciferase reporter gene qHTS assay in human keratinocytes (AID 1919969); also: nearly all actives have a fitted effect of over 35% in size; also: potency is read from the fitted curve at half-maximal effect
[3] = molecular target: Gonadotropin-releasing hormone receptor (Homo sapiens) (UniProt P30968); experiment: Human gonadotropin-releasing hormone receptor (GnRHR) small molecule agonists, calcium flux assay in GnRHR-HEK293 cells (AID 1920063); also: nearly all actives have a fitted effect of over 35% in size
Sequence of Gonadotropin-releasing hormone receptor (Homo sapiens) (P30968 whole entry, looked up): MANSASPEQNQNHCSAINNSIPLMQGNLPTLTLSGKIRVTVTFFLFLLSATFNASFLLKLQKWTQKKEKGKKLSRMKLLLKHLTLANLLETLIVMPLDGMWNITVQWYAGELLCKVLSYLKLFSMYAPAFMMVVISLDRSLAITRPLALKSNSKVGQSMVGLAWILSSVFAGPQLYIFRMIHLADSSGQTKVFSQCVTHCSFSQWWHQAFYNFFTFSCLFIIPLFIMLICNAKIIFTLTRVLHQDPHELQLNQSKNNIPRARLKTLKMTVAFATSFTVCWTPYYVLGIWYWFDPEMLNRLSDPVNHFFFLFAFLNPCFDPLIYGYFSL
In short: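 Cells: HEK293 stably expressing human GnRHR. Steps: overnight (18 h) culture, 1 h calcium dye loading at 37 C, compound addition, kinetic fluorescence read at 480/540 nm. Each compound tested at 15 concentrations in triplicate.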

[4] = G protein-coupled receptor (GPCR) small molecule agonists, calcium flux assay: HEK293 wild type cell line counter screen (AID 1920065)
In short: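 Counter-screen of the Tox21 10K library for non-specific calcium release: dye-loaded cells received compounds in DMSO and were monitored by kinetic fluorescence (480/540 nm, 3 min). Fifteen concentrations, run in triplicate.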

[5] = p53 small molecule agonists, cell-based qHTS assay with human liver microsomes (AID 1963577)
In short: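 p53RE-bla reporter cells were pre-incubated 5 h at 37 C, then treated with compounds plus human liver microsomes (0.5 mg/mL final) and NADPH (0.5 mg/mL final) for 16 h at 37 C. Beta-lactamase activity was read by LiveBLAzer fluorescence after 2 h at room temperature.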

[6] = p53 small molecule agonists, cell-based qHTS assay with human liver microsomes: qHTS cell viability counter screen (AID 1963579); also: nearly all actives have a fitted effect of over 45% in size
In short: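 p53RE-bla cells (4,000/well) were pre-incubated 5 h at 37 C, then given compounds in DMSO plus human liver microsomes (0.5 mg/mL final) and NADPH (0.5 mg/mL final) for 16 h at 37 C. Viability was read by CellTiter-Glo luminescence.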

[7] = p53 small molecule agonists, cell-based qHTS assay with rat liver microsomes: qHTS cell viability counter screen (AID 1963580); also: nearly all actives have a fitted effect of over 45% in size
In short: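 In HCT-116 cells carrying a p53 response element-bla reporter, compounds were metabolically activated in situ by rat liver microsomes with NADPH over 16 h. Cell ATP content then served as the cytotoxicity measure.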

[8] = p53 small molecule agonists, cell-based qHTS assay: qHTS cell viability counter screen (AID 1963581); also: nearly all actives have a fitted effect of over 45% in size
In short: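 Cells: HCT-116 with p53 response element-driven beta-lactamase. Treatment: 16 h, 37 C, compounds in DMSO. Read: CellTiter-Glo luminescence after 30 min RT.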

[9] = p53 small molecule agonists, cell-based qHTS assay (AID 1963582; active = well fitted activation curve with a large enough effect in the signal ratio in the repeat runs, not every such curve was filed as active; the % refers to the signal ratio; also: potency is read from the fitted curve at half-maximal effect)
In short: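 Quantitative HTS in p53RE-bla cells: after a 5 h settling period, compounds delivered in DMSO were left on cells for 16 h at 37 C, and reporter induction was measured as fluorescence following 2 h substrate loading.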

[10] = molecular target: 5-hydroxytryptamine receptor 2A (Homo sapiens) (UniProt P28223); experiment: 5-hydroxytryptamine receptor 2A (HTR2A) small molecule antagonists, cell-based qHTS assay (AID 1963586); also: nearly all actives have a fitted effect of over 45% in size
Sequence of 5-hydroxytryptamine receptor 2A (Homo sapiens) (P28223 whole entry, looked up): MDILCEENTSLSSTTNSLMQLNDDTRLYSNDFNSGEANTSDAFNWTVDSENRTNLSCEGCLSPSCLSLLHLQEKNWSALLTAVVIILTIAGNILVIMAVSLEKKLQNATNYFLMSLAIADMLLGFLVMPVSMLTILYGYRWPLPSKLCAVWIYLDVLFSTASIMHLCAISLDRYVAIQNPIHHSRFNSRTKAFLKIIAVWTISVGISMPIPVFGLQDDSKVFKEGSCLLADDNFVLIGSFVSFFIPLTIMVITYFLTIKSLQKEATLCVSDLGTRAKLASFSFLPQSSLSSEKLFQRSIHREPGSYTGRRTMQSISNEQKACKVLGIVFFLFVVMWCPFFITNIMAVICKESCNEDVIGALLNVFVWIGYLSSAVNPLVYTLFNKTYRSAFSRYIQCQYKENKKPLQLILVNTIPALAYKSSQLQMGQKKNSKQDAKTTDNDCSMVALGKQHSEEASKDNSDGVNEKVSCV
In short: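 Antagonist-mode intracellular calcium assay: DOI (4 nM) added after 5 min compound pre-incubation at room temperature to dye-loaded HTR2A-CHO cells. Fluorescence followed for 3 min, sampled every second.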

[11] = molecular target: 5-hydroxytryptamine receptor 2A (Homo sapiens) (UniProt P28223); experiment: 5-hydroxytryptamine receptor 2A (HTR2A) small molecule agonists, cell-based qHTS assay (AID 1963587); also: nearly all actives have a fitted effect of over 30% in size
In short: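 HTR2A-CHO cells, plated 18 h at 37 C/5% CO2, dye-loaded 1 h at 37 C; compounds in DMSO added by pin tool (agonist mode). Intracellular calcium flux read as kinetic fluorescence on FDSS over 2 min at 1 s intervals.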

[12] = molecular target: Muscarinic acetylcholine receptor M1 (Homo sapiens) (UniProt P11229); experiment: Cholinergic receptor muscarinic 1 (CHRM1) small molecule antagonists, cell-based qHTS assay (AID 1963588); also: nearly all actives have a fitted effect of over 40% in size; also: potency is read from the fitted curve at half-maximal effect
Sequence of Muscarinic acetylcholine receptor M1 (Homo sapiens) (P11229 whole entry, looked up): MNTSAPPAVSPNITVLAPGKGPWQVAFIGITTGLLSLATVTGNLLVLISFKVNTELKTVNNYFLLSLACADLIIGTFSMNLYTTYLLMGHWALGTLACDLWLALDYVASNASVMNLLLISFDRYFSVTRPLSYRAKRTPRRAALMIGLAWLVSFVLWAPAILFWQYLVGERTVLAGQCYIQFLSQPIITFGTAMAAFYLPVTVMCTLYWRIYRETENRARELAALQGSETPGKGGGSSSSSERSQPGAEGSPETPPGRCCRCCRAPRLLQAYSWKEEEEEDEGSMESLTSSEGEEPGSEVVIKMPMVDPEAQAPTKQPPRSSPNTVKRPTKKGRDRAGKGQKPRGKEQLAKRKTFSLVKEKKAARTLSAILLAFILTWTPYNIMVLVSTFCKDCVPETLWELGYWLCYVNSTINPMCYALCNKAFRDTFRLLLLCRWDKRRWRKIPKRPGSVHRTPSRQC
In short: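 CHRM1-CHO calcium-flux assay, antagonist mode. Cells were seeded 18 h, dye-loaded 1 h at 37 C and given compound for 5 min at RT, then acetylcholine was added at 50nM. FDSS fluorescence was read 3 min; 15 concentrations, three runs.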

[13] = molecular target: Muscarinic acetylcholine receptor M1 (Homo sapiens) (UniProt P11229); experiment: Cholinergic receptor muscarinic 1 (CHRM1) small molecule agonists, cell-based qHTS assay (AID 1963589); also: nearly all actives have a fitted effect of over 35% in size
In short: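 Agonist-mode qHTS in CHO cells stably carrying human muscarinic M1. Intracellular calcium is tracked by fluorescence every second after compound transfer; each compound runs at 15 concentrations in three independent runs.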

[14] = cAMP Responsive Elements (CRE) small molecule agonists, cell-based qHTS assay (AID 1963590)
In short: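 Agonist mode qHTS in CRE-bla HEK 293T cells: compounds dosed from DMSO for 3 h at 37 C/5% CO2, followed by LiveBLAzer B/G FRET substrate for 2 h at room temperature.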

[15] = cAMP Responsive Elements (CRE) small molecule antagonists, cell-based qHTS assay (AID 1963591; active = well fitted inhibition curve with a large enough effect in the signal ratio in the repeat runs, not every such curve was filed as active; the % refers to the signal ratio)
In short: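 Antagonist mode: test compounds are co-incubated with the adenylyl cyclase activator NKH477 (0.25 uM final) on CRE-bla HEK293T cells for 3 h at 37 °C, followed by LiveBLAzer substrate loading.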

[16] = molecular target: Beta-2 adrenergic receptor (Homo sapiens) (UniProt P07550); experiment: Adrenergic beta2 receptor (ADRB2) small molecule antagonists, cell-based qHTS assay (AID 1963592); also: series mostly up to about 92 µM; nearly all actives have a fitted effect of over 50% in size
Sequence of Beta-2 adrenergic receptor (Homo sapiens) (P07550 whole entry, looked up): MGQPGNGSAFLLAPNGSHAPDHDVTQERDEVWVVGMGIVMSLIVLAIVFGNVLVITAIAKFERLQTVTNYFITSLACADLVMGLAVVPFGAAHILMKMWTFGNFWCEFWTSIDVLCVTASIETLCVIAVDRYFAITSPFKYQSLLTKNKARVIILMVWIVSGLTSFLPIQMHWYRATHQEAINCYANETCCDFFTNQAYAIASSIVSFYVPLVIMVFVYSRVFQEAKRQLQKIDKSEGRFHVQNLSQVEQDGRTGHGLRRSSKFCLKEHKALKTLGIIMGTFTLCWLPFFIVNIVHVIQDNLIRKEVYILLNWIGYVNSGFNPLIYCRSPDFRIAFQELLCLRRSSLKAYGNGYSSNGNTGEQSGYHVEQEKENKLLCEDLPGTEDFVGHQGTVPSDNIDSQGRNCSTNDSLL
In short: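 Cells (CHO, stable ADRB2 overexpression) incubated 18-20hr at 37C; compounds added from DMSO; agonist mix (1nM isoproterenol, 100uM IBMX, 25uM Ro-20-1724) added; 0.5hr RT; d2-cAMP and anti-cAMP-cryptate added; 1hr RT; 665/615 nm read.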

[17] = molecular target: Beta-2 adrenergic receptor (Homo sapiens) (UniProt P07550); experiment: Adrenergic beta2 receptor (ADRB2) small molecule agonists, cell-based qHTS assay (AID 1963593);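 also: CHO cells stably overexpressing human ADRB2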
In short: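 CHO cells stably over-expressing ADRB2 were plated overnight at 37C, then dosed with compounds plus a stimulation mix containing 100uM IBMX and 25uM Ro-20-1724 for 0.5hr at room temperature. cAMP was measured by HTRF competition, 1hr.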

[18] = molecular target: D(2) dopamine receptor (Homo sapiens) (UniProt P14416); experiment: Dopamine D2 receptor (DRD2) small molecule agonists, cell-based qHTS assay (AID 1963594); also: nearly all actives have a fitted effect of over 35% in size
Sequence of D(2) dopamine receptor (Homo sapiens) (P14416 whole entry, looked up): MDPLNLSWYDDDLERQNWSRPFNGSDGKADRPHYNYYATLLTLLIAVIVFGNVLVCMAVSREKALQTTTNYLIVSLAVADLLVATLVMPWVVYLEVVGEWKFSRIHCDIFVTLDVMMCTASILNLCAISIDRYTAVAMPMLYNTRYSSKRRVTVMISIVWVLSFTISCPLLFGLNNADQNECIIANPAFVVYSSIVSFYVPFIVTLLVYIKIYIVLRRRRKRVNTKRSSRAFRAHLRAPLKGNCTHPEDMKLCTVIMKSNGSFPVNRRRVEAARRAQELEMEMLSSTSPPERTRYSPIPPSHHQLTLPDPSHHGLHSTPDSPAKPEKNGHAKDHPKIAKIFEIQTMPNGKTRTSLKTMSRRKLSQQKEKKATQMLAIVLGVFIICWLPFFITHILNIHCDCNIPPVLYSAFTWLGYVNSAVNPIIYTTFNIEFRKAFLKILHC
In short: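 HEK293 cells stably expressing DRD2 were cultured 24 h at 37 C, then given Ro20-1724 (0.1 mM final) and compounds for 10 min at room temperature. NKH477 (200nM) was then added for 30 min. cAMP was read by HTRF.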

[19] = molecular target: D(2) dopamine receptor (Homo sapiens) (UniProt P14416); experiment: Dopamine D2 receptor (DRD2) small molecule antagonists, cell-based qHTS assay (AID 1963595; active = well fitted inhibition curve with a large enough effect in the signal ratio in the repeat runs, with a control signal flat; the % refers to the signal ratio)
In short: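 HTRF cAMP read-out at 665 and 620 nm emission (340 nm excitation). Antagonist mode: compounds were tested against 12 nM quinpirole in DRD2-HEK293 cells, with 200 nM NKH477 raising cAMP and 0.1 mM Ro20-1724 blocking its breakdown.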

[20] = molecular target: KiSS-1 receptor (Homo sapiens) (UniProt Q969F8); experiment: Human kisspeptin (KISS1R) small molecule agonists, calcium flux assay in KISS1R-HEK293 cells (AID 1920064; active = well fitted curve in the direction sought with a large enough effect in the repeat runs; an effect the other way counts as inactive or inconclusive)
Sequence of KiSS-1 receptor (Homo sapiens) (Q969F8 whole entry, looked up): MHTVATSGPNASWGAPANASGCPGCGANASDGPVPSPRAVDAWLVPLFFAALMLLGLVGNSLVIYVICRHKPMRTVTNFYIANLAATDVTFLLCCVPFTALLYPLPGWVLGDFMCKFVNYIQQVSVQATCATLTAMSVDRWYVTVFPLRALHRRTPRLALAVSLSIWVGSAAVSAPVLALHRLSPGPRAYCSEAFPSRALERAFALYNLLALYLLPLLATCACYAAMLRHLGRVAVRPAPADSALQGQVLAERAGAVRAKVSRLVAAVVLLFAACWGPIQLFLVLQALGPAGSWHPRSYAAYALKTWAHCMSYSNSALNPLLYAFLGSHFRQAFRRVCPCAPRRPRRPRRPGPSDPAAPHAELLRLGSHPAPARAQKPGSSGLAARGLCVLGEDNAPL
In short: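 Cells plated and incubated 18 h; dye added, 1 h at 37 C; compounds in DMSO pinned in; signal read at 480/540 nm every second for 3 min. Each compound tested at 15 concentrations in triplicate.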

Measured: Potency

CCC(=O)OC/C=C/c1ccccc1
not listed: [20]
inactive: all other assays above

O=C(OCc1ccccc1)c1ccccc1
not listed: [4] | [5] | [9]
inactive: all other assays above

COc1ccc(NC(C)=O)cc1N
not listed: [4] | [5] | [8] | [9] | [17]
inactive: all other assays above

COc1ccc(CN(CCN(C)C)c2ccccn2)cc1
not listed: [5] | [9] | [10] | [11] | [12] | [13] | [15] | [20]
inactive: all other assays above

C1CCCNCC1
not listed: [5] | [9] | [20]
inactive: all other assays above

Cc1noc(NS(=O)(=O)c2ccc(N)cc2)c1C
not listed: [10] | [11] | [12] | [13] | [20]
inactive: all other assays above

C#C[C@]1(O)CC[C@H]2[C@@H]3CCc4cc(OC)ccc4[C@H]3CC[C@@]21C
active: [2] 54.5 µM and 26.6 µM
not listed: [6] | [10] | [11] | [12] | [13] | [17] | [20]
inactive: all other assays above

C=CC(C)(CCC=C(C)C)OC(C)=O (centres undefined)
not listed: [20]
inactive: all other assays above

Clc1ccc(Sc2cc(Cl)c(Cl)cc2Cl)cc1
not listed: [18] | [20]
inactive: all other assays above

CC1=CC2C3CC(C=C3C)C2C1 (centres undefined)
not listed: [4] | [5] | [9] | [17]
inactive: all other assays above

OC(Cn1cncn1)(Cn1cncn1)c1ccc(F)cc1F
not listed: [10] | [11] | [12] | [13] | [20]
inactive: all other assays above

CC(C)(C)c1cccc(C(C)(C)C)c1O
231 nM (active) and inactive: [12]
not listed: [4] | [15] | [17]
inactive: all other assays above

C/C=C(C)/C=C/C=C(C)C
active: [2] 60.4 µM and 54.5 µM
not listed: [6] | [11] | [16] | [17] | [18] | [20]
inactive: all other assays above

CC(=O)/C=C/C1=C(C)CCCC1(C)C
not listed: [5] | [9] | [19] | [20]
inactive: all other assays above

CC/C=C(\C(=O)N[C@@H]1C(=O)N2C(C(=O)OCOC(=O)C(C)(C)C)=C(COC(N)=O)CS[C@H]12)c1csc(N)n1
inactive and 29.8 µM (active): [2]
not listed: [5] | [20]
inactive: all other assays above

CCNC(=S)NCC
not listed: [17] | [19] | [20]
inactive: all other assays above

C/C=C/c1ccc(OC)cc1
not listed: [4] | [5] | [7] | [8] | [9] | [15]
inactive: all other assays above

O=c1oc(=O)c2cc3c(=O)oc(=O)c3cc12
not listed: [5] | [9] | [17] | [20]
inactive: all other assays above

CNC(=S)N(C)C
not listed: [4] | [14] | [17]
inactive: all other assays above

O=c1n(CC2CO2)c(=O)n(CC2CO2)c(=O)n1CC1CO1 (centres undefined)
active: [2] 60.8 µM and 68.6 µM | [9] 18.1 µM and 20.4 µM
not listed: [14] | [15] | [17] | [20]
inactive: all other assays above

NNCCc1ccccc1
active: [2] 3.87 µM and 8.41 µM
not listed: [6] | [10] | [11] | [12] | [13] | [20]
inactive: all other assays above

CC(C)c1ccc(C(C)C)cc1
not listed: [4] | [18]
inactive: all other assays above

C=C(C)C(=O)OCCOC(=O)C(=C)C
not listed: [4] | [10] | [11] | [17]
inactive: all other assays above

C=C(C)C1CC=C(C)CC1 (centres undefined)
not listed: [6] | [7] | [18] | [20]
inactive: all other assays above

[O-]/[N+](=N\O)c1ccccc1
active: [2] 68 µM and 34.4 µM
not listed: [15] | [17] | [20]
inactive: all other assays above

Nc1nc(=S)c2[nH]cnc2[nH]1
66.8 µM (active) and inactive: [1]
not listed: [4] | [5] | [8] | [9] | [10] | [11] | [12] | [13]
inactive: all other assays above
